Assay results as given in the supplement of paper PMC11417369.
± gives the standard deviation of the averaged measurements. The full ranking holds about 25,000 sequences; the median of “ln(normalized median fluorescence intensity)” is about 8.9, and the highest 2% start at about 10. This excerpt belongs to a sample that is enriched for the highest values.

System: PfAP2-LT AP2 domain (GST-tagged)
Assay: gcPBM binding intensity (ln(normalized median fluorescence intensity)); higher = stronger DNA binding
Procedure, shortened: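 Binding intensity is defined as the maximum Masliner-normalised natural-log median intensity across replicate spots for either probe orientation. It was measured on an Agilent 4 × 180k array of primer-extended double-stranded 36-bp intergenic genomic probes and negative controls, to which GST-tagged P. falciparum DNA-binding domains made in E. coli were applied for 1 h in 1× PBS with 1% milk, 0.2 mg/ml BSA, 0.5% salmon testes DNA and 0.03% Triton X-100. Detection was by Alexa488 anti-GST antibody and scanning at 488 nm.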

Row | Sequence | gcPBM binding intensity (ln)
1 | AAAAAATAAAACATATATAATATATAATATATATAT [GTGCAC_negctrl_site447] | 8.69 ± 0.4
2 | TAATATGCATAAAATTGTACAAACTTACATATAATA [XGTACX_site2752] | 8.92 ± 0.45
3 | TACACAAAAATAAACACACACACATATAAATAAATA [CACACA_site6599] | 9.76 ± 0.3
4 | TAAACATACAGATACACACACACACCCACAGAGACA [CACACA_site4429] | 10.15 ± 0.028
5 | ATTATAACACCTCCCCCCCTTTTTTTATGAAGACCA [CACACA_negctrl_site1043] | 10.1 ± 0.4
6 | TAATATAAAGAAAAGGAACACACAAATATATATATA [CACACA_site8049] | 9.04 ± 0.38
7 | AATATATCAAAAATTGGATAGTTTCTTATAAAAAAT [CACACA_negctrl_site39] | 8.43 ± 0.46
8 | AATGAACTCACGAGCACACACACACCGATATATATA [CACACA_site4710] | 10.1 ± 0.35
9 | CATACACAAGAAAATTCACACACACCCATATATATA [CACACA_site9288] | 9.87 ± 0.23
10 | AAAAAAAAAAAAAACACACACACACGCATAAATATA [CACACA_site6217] | 9.95 ± 0.28
11 | AATACACGCAGACACACACACAAAAAAAAAAAAAAA [CACACA_site6384] | 9.53 ± 0.61
12 | AGCACAAGCACAAGCACACATTTATATATAAATACA [CACACA_site4642] | 9.1 ± 0.47
13 | ATAAATACAGATAACACACACATATATATATATATA [CACACA_site5431] | 10.225 ± 0.0071
14 | TCTTTTTTTTTTACTAGTACTTAAAAAAAAAATATG [XGTACX_site4395] | 8.28 ± 0.55
15 | AAAACAAACGGACACACACACATATATATATATATA [CACACA_site5924] | 10.2 ± 0.44
16 | TATACGCAGAAACACACACACATACACCCACATACA [CACACA_site1723] | 10 ± 0.26
17 | TATATTTGGAAAACATGTACATATAACAATATGTAA [XGTACX_site324] | 8.71 ± 0.34
18 | TATATATACATATACACACATACGTACATACATATA [CACACA_site3585] | 9.13 ± 0.39
19 | TTAAATAGCTGTAATTGTACAAATAAATACATAAAT [XGTACX_site3097] | 8.82 ± 0.38
20 | ATATGAAGTATCGAATTAAGGGCAACAAATAAATTA [CACACA_negctrl_site1116] | 8.76 ± 0.57
21 | AACACATACAGACACACACACAAAAAAAAAAAAAAA [CACACA_site6322] | 9.58 ± 0.78
22 | TTTTTATCTTTGCTGTGTACATAAATAAAAATAACT [XGTACX_site7625] | 8.47 ± 0.42
23 | TACACCCACCAACACACACACACACCCAAAAAAAAA [CACACA_site498] | 10.1 ± 0.14
24 | GTTATTGAAAAAATAGTGCAATATAACAAAGTAAAA | 8.85 ± 0.48
25 | AGCTCGGAAAAATTAGCATGCAAAAAAAAAAAAAAA [TGCATGCA_site658] | 8.59 ± 0.58
